Drawing on PubChem BioAssay (NCATS), this text covers Potency and activity change, negative = cytotoxicity for 14 compounds.

Records with an inconclusive call do not appear. Values without a mark were called inactive. Activity calls are given as the source filed them. The call rests on the fitted dose curve; in most records, active means well fitted curve in the direction sought with a large enough effect; inconclusive means small, poorly fitted or top-dose-only effect, or another doubt; inactive means no such curve, though single readings can be large; an effect the other way counts as inactive or inconclusive.

In test [1] the test system is C33A. The test can be described thus: Primary qHTS to identify gynecologic anti-cancer compounds using libraries of approved drugs and bioactive compounds (AID 1345084). Further: nearly all actives have a fitted effect of over 55% in size. On activity change, negative = cytotoxicity: on the % scale 0 is the no-effect control and ±100 the full control effect. To be noted: Gynecologic cancer cell panel viability, ATPlite luminescence, 48 h; series mostly up to 57.5 µM. In a few lines: (§1)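 Cells, 1,000 per well, were allowed to settle for 16 h at 37 C before compound addition. Five concentrations were tested for 48 h, and viability was read by ATPlite luminescence after 15 min at room temperature.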
A general note: In qHTS, concentration-response curves come from the screen itself.

Test [2] has as its system CAOV3. The description is as above. To be noted: Gynecologic cancer cell panel viability, ATPlite luminescence, 48 h; series mostly up to 57.5 µM. In a few lines: as §1
In general terms: In ATP-based viability assays light output follows the ATP content of the culture.

In test [3] the test system is CASKI. The test is described as above. To be noted: Gynecologic cancer cell panel viability, ATPlite luminescence, 48 h; series mostly up to 57.5 µM. In a few lines: as §1
Test [4] concerns Es-2. The description is as above. To be noted: Gynecologic cancer cell panel viability, ATPlite luminescence, 48 h; series mostly up to 57.5 µM. The essentials: as §1
The subject of test [5] is HeLa. The test is described as above. To be noted: Gynecologic cancer cell panel viability, ATPlite luminescence, 48 h; series mostly up to 57.5 µM. The essentials: as §1
For test [6], the system named is Hek293T. The description is as above. To be noted: Gynecologic cancer cell panel viability, ATPlite luminescence, 48 h, control line for the selectivity index; series mostly up to 57.5 µM. The essentials: as §1
Test [7] concerns JEG-3. The test is described as above. To be noted: Gynecologic cancer cell panel viability, ATPlite luminescence, 48 h; series mostly up to 57.5 µM. In a few lines: as §1
The test system of test [8] is OV90. The test is described as above. The settings on record: Gynecologic cancer cell panel viability, ATPlite luminescence, 48 h; series mostly up to 57.5 µM. The essentials: as §1
Test [9] relates to PA-1. The test is described as above. The settings on record: Gynecologic cancer cell panel viability, ATPlite luminescence, 48 h; series mostly up to 57.5 µM. In a few lines: as §1
Test [10] concerns SKOV3. The test is described as above. The settings on record: Gynecologic cancer cell panel viability, ATPlite luminescence, 48 h; series mostly up to 57.5 µM. In a few lines:
as §1

In test [11] the test system is Tov-21-G. Described as above. To be noted: Gynecologic cancer cell panel viability, ATPlite luminescence, 48 h; series mostly up to 57.5 µM. The essentials: as §1
For test [12], the system named is Tov112D. Described as above. To be noted: Gynecologic cancer cell panel viability, ATPlite luminescence, 48 h; series mostly up to 57.5 µM. In a few lines: as §1
Test [13] concerns UISO. In words: qHTS assay to identify novel small-molecules to repurpose for Merkel cell carcinoma treatment (AID 1296009). Further: nearly all actives have a fitted effect of over 60% in size. To be noted: MCC and control cell lines, CellTiter-Glo viability, 72 h. In a few lines: (§2)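 Dose-response viability screen; 72 hr exposure at 37 degree celsius; CellTiter-Glo added, 10 min room temperature, luminescence read; RLUs scaled between no-cell and DMSO wells.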

Test [14] deals with WaGa. Described as above. The settings on record: MCC and control cell lines, CellTiter-Glo viability, 72 h. The essentials:
as §2

The test system of test [15] is astro. The test can be described thus: Drug repurposing screens with cells derived from glioblastoma tumor samples (AID 1345199). Further: nearly all actives have a fitted effect of over 40% in size. To be noted: viability, ATP luminescence, 48 h; series mostly up to 45.9 µM. The essentials: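 Primary testing used CD133+ neurospheres from four GBM patients, seven concentrations, 48 h exposure and ATP-based viability; confirmation added three slower-growing patient lines.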
Potency means the concentration at half of the fitted maximal effect.

In the case of `CCc1[nH]c2ccc(OC)cc2c1CCN(C)C`, the Potency entry in [1], in test [2], in test [3], in test [4], in test [5] and in [6] was “inactive” throughout. For the same compound, the Potency result in [7], in [8], in test [9], in test [10], in test [11] and in test [12] was “inactive” each time.

For `COc1cc(CCNCc2ccccc2O)c(OC)cc1C#N`, the Potency result in test [1], in test [2], in test [3], in [4], in test [5] and in [6] was “inactive” in each case. Besides, the Potency entry in [7], in [8], in test [9], in test [10], in [11] and in test [12] was “inactive” throughout.

In the case of `CC(=O)OC1CC(O)C(C)(C)C2CC(OC(C)=O)C3(C)C(CCC4(C)C(c5ccoc5)C(=O)C5OC543)C12C` (stereo not given), the Potency result in test [1], in [2], in [3], in test [4], in test [5] and in test [6] was “inactive” each time. The Potency entry in test [7], in test [8], in test [9], in test [10], in test [11] and in [12] was “inactive” throughout.

With `CN1[C@@H]2CC[C@H]1CC(OC(=O)C1C=Nc3ccccc31)C2` (stereo not given in full), the Potency result in test [1], in [2], in test [3], in test [4], in [5] and in [6] was “inactive” throughout. The Potency result in [7], in test [8], in test [9], in [10], in test [11] and in test [12] was “inactive” each time.

Regarding `CC(C)C1(OO)C=C2C(=O)CC3C(C)(C(=O)O)CCCC3(C)C2CC1` (stereo not given), the Potency entry in test [1], in test [2], in [3], in [4], in test [5] and in test [6] was “inactive” in each case. Also, the Potency result in [7], in test [8], in test [9], in test [10], in test [11] and in test [12] was “inactive” in each case.

As for `C[C@]12CC[C@@H](O)C[C@H]1CC[C@@H]1[C@@H]2CC[C@]2(C)C(=O)CC[C@@H]12`, the Potency result in test [1], in test [2], in test [3], in [4], in test [5] and in test [6] was “inactive” in each case. In addition, the Potency entry in test [7], in [8], in test [9], in test [10], in test [11] and in test [12] was “inactive” throughout.

As to `CC1=CC2/C=C(\C)CCC(O)C3OC(C)(C)OC3CC(=O)OC23C(=O)NC(CC(C)C)C3C1C` (stereo not given), the Potency result in test [1], in [2], in test [3], in test [4], in [5] and in test [6] was “inactive” throughout. The Potency entry in test [7], in [8], in test [9], in test [10], in test [11] and in test [12] was “inactive” in each case.

For the compound `C=CC(C)(C)c1[nH]c2cccc3c2c1C[C@@H]1[C@@H]3[C@@H](OC(C)=O)[C@H](C)CN1C`, the Potency entry in [1], in test [2], in test [3], in [4], in test [5] and in [6] was “inactive” each time. Besides, the Potency result in [7], in test [8], in test [9], in test [10], in test [11] and in [12] was “inactive” each time.

As for `COc1c(C(C)C)cc2c(c1O)[C@@]1(C(=O)O)CCCC(C)(C)C1CC2` (stereo not given in full), the Potency result in test [1], in test [2], in [3], in [4], in [5] and in test [6] was “inactive” each time. Also, the Potency entry in test [7], in test [8], in test [9], in test [10], in [11] and in test [12] was “inactive” in each case.

As to `COC(=O)C1(C)CCC(O)C2(C)c3c(O)cc(C(C)C)cc3C(O)C(OC(C)=O)C12` (stereo not given), the Potency result in [1], in test [2], in test [3], in [4], in test [5] and in test [6] was “inactive” each time. Moreover, the Potency result in [7], in test [8], in test [9], in [10], in test [11] and in test [12] was “inactive” in each case.

As for `CC1=C2C[C@H]3[C@@H](CC=C4C[C@@H](O)CC[C@@]43C)[C@@H]2CC[C@]12O[C@@H]1C[C@H](C)CN[C@H]1[C@H]2C`, the Potency result in [1], in test [2], in test [3], in test [4], in [5] and in test [6] was “inactive” each time. The Potency result in test [7], in test [8], in test [9], in test [10], in test [11] and in test [12] was “inactive” each time.

For `COC1=CC(=O)O[C@@H](CCc2ccccc2)C1`, the Potency result in test [1], in test [2], in test [3], in [4], in test [5] and in test [6] was “inactive” throughout. For the same compound, the Potency entry in [7], in test [8], in test [9], in [10], in test [11] and in test [12] was “inactive” each time.

Regarding `C[CH2][Hg][S]c1ccccc1C(=O)O`, the Potency in test [13] was 2990 nM (active); in test [14], 2660 nM (active); in test [11], 35500 nM (active); in test [15], 1580 nM (active).

For the compound `COC1CC(O[C@H]2CC[C@@]3(C)C(=CCC4C3C(O)[C@@H](O)[C@]3(C)[C@@H](C(C)=O)CC[C@]43O)C2)OC(C)C1OC1CC(OC)C(OC2OC(C)C(O)C(O)C2O)C(C)O1` (stereo not given in full), the activity change, negative = cytotoxicity was -3.17% [at 11.6 µM] in test [1]; -3.8% [at 11.6 µM] in test [2]; -11.2% [at 11.6 µM] in [3]; -3.8% [at 11.6 µM] in test [4]; -11.4% [at 11.6 µM] in test [5]; -2.86% [at 11.6 µM] in test [6]. Besides, the activity change, negative = cytotoxicity in [7] was -1.29% [at 11.6 µM]; in test [8], -0.104% [at 11.6 µM]; in test [9], -3.19% [at 11.6 µM]; in [10], -4.29% [at 11.6 µM]; in test [11] it was -7.27% [at 11.6 µM]; in test [12], 3.02% [at 11.6 µM].
